From article PMC4336329 (PLoS ONE, 2015)
Hit rate of the full screen: of about 310,000 compounds, about 14,000 (4.5%) showed an effect of 50% or more. Effects have a minus sign here. This excerpt belongs to a sample that is enriched for strong results.

biological target: human ether-à-go-go-related gene (hERG) potassium channel (human, UniProt Q12809); assay: primary screen, population patch clamp on CHO cells stably expressing hERG; higher = less effect of the substance
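Also: peak tail current of the secondary pulse compared with the same well before compound.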

Chain of human ether-à-go-go-related gene (hERG) potassium channel (Q12809 whole entry, looked up): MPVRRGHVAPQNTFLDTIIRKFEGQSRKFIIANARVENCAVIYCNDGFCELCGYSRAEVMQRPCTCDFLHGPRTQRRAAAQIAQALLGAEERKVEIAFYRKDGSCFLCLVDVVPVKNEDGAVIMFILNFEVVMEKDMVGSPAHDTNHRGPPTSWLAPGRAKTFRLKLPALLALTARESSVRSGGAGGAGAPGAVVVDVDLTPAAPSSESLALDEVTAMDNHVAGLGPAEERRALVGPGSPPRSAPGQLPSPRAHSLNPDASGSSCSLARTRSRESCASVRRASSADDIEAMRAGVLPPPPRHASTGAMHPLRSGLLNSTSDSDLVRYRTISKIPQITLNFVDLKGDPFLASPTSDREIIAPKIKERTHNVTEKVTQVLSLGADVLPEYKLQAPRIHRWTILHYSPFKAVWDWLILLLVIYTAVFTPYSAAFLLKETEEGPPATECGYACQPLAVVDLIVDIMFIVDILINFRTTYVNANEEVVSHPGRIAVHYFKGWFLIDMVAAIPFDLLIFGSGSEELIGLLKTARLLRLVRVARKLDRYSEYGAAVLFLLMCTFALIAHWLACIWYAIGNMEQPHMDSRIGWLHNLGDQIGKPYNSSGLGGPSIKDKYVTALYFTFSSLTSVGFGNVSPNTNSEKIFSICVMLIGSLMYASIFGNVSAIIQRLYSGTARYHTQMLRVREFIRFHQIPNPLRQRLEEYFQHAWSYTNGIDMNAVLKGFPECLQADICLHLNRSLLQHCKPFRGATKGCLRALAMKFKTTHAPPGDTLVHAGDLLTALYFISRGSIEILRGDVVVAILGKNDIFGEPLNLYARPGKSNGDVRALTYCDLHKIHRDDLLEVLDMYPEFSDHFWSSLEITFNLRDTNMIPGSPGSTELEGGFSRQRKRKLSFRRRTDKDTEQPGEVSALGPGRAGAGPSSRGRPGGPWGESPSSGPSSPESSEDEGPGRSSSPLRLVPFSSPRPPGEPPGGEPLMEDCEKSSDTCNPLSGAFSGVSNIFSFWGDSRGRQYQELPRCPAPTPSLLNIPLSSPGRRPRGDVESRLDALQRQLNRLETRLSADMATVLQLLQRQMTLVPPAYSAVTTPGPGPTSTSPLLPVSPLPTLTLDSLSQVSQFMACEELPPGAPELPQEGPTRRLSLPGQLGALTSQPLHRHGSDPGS

Compound | hERG current change (%, negative = inhibition) at 10uM [%]
CCOC(=O)C1(CCOC)CCN(Cc2cc3ccccc3s2)CC1 | -22.5
CC(C)(O)C#Cc1ccc(CN2CCCC(CO)(Cc3cccc(Cl)c3)C2)cc1 (stereo not shown) | -6.28
COC(=O)CNC(=O)CNC(=O)c1nn(-c2ccc(OC)c(OC)c2)c(=O)c2ccccc12 | 18.1
O=c1[nH]c(=O)n(Cc2ccccc2)c(O)c1C=NCCCn1ccnc1 | 1.23
C[C@H]1CN=C(Nc2ccccc2)N1CCC1CCCC1 | -10.6
CC(C)N(CC#CC(O)(c1ccccc1)c1ccccc1)CCO | -28.1
CCC1CCCCN1CCCNC(=O)c1cn(C)c2ccc(S(=O)(=O)N(C)C3CCCCC3)cc2c1=O (stereo not shown) | -62.8
CCOc1cc(-c2cn(S(=O)(=O)c3cccc4nsnc34)nc2N)cc(OCC)c1OCC | 0.719
Cc1nc2ccccc2n1Cc1ccccc1 | 15.8
Cc1ccc2nc(C3CCN(CC(=O)N4CCCCCC4)CC3)[nH]c2c1 | -22.2
S=C(Nc1ccccn1)NC1CCCC1 | -17.6
CN1C(=O)OC(C)(C)C1=O | -2.78
Cc1ccc(OCC(=O)N2CCN(c3nnc(-c4ccccc4)c4ccccc34)CC2)cc1 | -61.5
CCN(CC)S(=O)(=O)c1ccc(N2CCOCC2)c(NC(=O)c2cccc3c(=O)c(C)c(-c4ccccc4)oc23)c1 | -55
COc1ccc(CN2CCN(C(=O)c3ccco3)CC2)cc1 | -12.3
Cc1c(C)n(CC(O)CNCCO)c2ccccc12.O=C(O)C(=O)O (stereo not shown) | 5.33
Cc1ccccc1CN1CCN(C(=O)c2cc(-c3ccncc3)nc3ccccc23)CC1 | -76.7
O=C(COc1ccc(Cl)cc1)N1CCN(Cc2ccc3c(c2)OCO3)CC1 | -52.6
CCc1ccc(C(=O)Nc2cccc(-c3nn[nH]n3)c2)s1 | 16.9
COc1ccc(/C=C2\C(=O)NCC(=O)N2Cc2ccccc2)cc1 | 4.69
COc1ccc(-c2cc(-c3ccc(OC)cc3)c(C#N)c(SC)n2)cc1 | 5.38
CC(C)c1ccc(N2CC(C(=O)Nc3nccs3)CC2=O)cc1 (stereo not shown) | 1.98

Compound | hERG current change (%, negative = inhibition) at 10uM [%]
CCn1c(SCC(=O)NC2CCCC2)nnc1-c1ccncc1 | 16.4
CC(C)Cc1cc(CN2CCC(CO)(Cc3cccc(C(F)(F)F)c3)CC2)[nH]n1 | -78
CCOC(=O)C1CCN(c2c(NCCCN3CCCCC3)c(=O)c2=O)CC1 | 6.88
CCN(CC)C(=O)c1cn(-c2ccccc2)nc1-c1ccc2c(c1)OCCO2 | -3.56
Cc1cc(Cl)c(S(=O)(=O)NCc2cccnc2)cc1OCC(N)=O | 10.1
CCOC(=O)CC(=O)Nc1ccc(Br)cc1C(=O)O | -11.3
COc1ccc(OCc2cc(C(=O)NC(C)Cc3cnccn3)no2)c(Cl)c1 (stereo not shown) | -4.5
O=C(N/N=C/c1cc([N+](=O)[O-])ccc1O)C12CC3CC(CC(C3)C1)C2 | 8.39
CCNC(=S)N1CCN(CC(=O)Nc2ccc(OC)cc2)CC1 | -34.3
Cc1ccc(-c2nc(=O)[nH]c3ccccc23)cc1 | -20
Cc1c(C(=O)Nc2c(C)n(C)n(-c3ccccc3)c2=O)oc2ccccc12 | 15.8
CN(CC(=O)Nc1ccccc1Sc1ccccc1)Cc1nc2ccccc2c(=O)[nH]1 | -37.1
COc1cccc(CNc2nc3nc(C)c(Cl)c(C)n3n2)c1 | -57.9
Cc1ccccc1-c1cc(C(=O)NCc2ccc3c(c2)OCO3)n(CC2CC(c3cccnc3)=NO2)n1 (stereo not shown) | -20.8
CC(C)c1cc(C(=O)N2CCCC(N3CCN(c4ccc(F)cc4)CC3)C2)no1 (stereo not shown) | -72.1
COc1ccc(OCC(O)CN2CCN(c3ccccc3)CC2)cc1.Cl (stereo not shown) | -39.2
CCOC(=O)C[C@H]1c2ccccc2S(=O)(=O)N1C1CC1 | 5.78
CCOC(=O)N1CCN(CC(O)COc2ccc(OC)cc2C(C)(C)C)CC1.Cl (stereo not shown) | -12
Cc1ccc(C(=O)CC2(O)C(=O)N(CN3CCOCC3)c3ccccc32)cc1 (stereo not shown) | -2.38
Cc1cccc(OCc2nnc(SCC(=O)O)n2Cc2ccccc2)c1 | 28.1
COc1ccc(N2C(=NC(=O)c3ccccc3)SC3CS(=O)(=O)CC32)cc1 (stereo not shown) | 5.27
NC(=O)C(=O)N/N=C/c1c[nH]c2ccc(Br)cc12 | 12.7

Compound | hERG current change (%, negative = inhibition) at 10uM [%]
Cc1ccc(S(=O)(=O)N2CCOCC2)cc1C(=O)NCc1ccccc1CN1CCCC1 | -53
O=C(NCc1ccccc1F)C1CC(=O)N(c2ccc3c(c2)OCCO3)C1 (stereo not shown) | -2.83
C[Se]C[C@@H](N)C(=O)O.Cl | 12.3
CCOc1ccc(-c2n[nH]c(C)c2Oc2ccc(OC)cc2)c(O)c1 | -6.31
Cc1cc(C)cc(OCC(O)CN2CCN(C(=O)c3ccco3)CC2)c1 (stereo not shown) | -43.7
N#Cc1c(NC(=O)COC(=O)c2ccc(S(=O)(=O)N3CCCC3)cc2)sc2c1CCCCC2 | 6.38
CCOC(=O)C1C(c2ccc(Cl)cc2)NC(=S)NC1(O)C(F)(F)F (stereo not shown) | 16.7
O=C(Nc1nccs1)c1ccc(-c2ccc(Cl)cc2Cl)o1 | 25.5
CCc1ccc2nc(N3CCN(C)CC3)c(C#N)cc2c1 | -54.3
COc1ccc(Cl)cc1NC(=O)CSc1nc2sccc2c(=O)[nH]1 | 25.2
CN1CCN(c2nc3c(c(=O)[nH]c(=O)n3C)n2Cc2cccc(Br)c2)CC1 | -53.5
O=c1cc(-c2ccccc2)[nH]n1-c1nc2ccccc2s1 | 14.2
C=CCNC(=O)C1(c2ccccc2)CC1(Cl)Cl (stereo not shown) | -5.1
O=C(Cc1c(F)cccc1Cl)NCCCn1ccnc1 | -24.6
COc1ccc(CCC(=O)OCC(=O)Nc2sccc2C(N)=O)cc1 | -5.4
CCC1CCCCN1CCCNC(=O)c1csc2c1CCCCC2 (stereo not shown) | -56.7
Cc1cccc(-c2ccc3ncnc(NCc4cccs4)c3c2)c1 | -8.55
CCc1nnc(NC(=O)CSc2nc3[nH]c(=O)cc(O)c3s2)s1 | -0.838
O=C(NNC1=C(C(=O)C(F)(F)F)CCC1)c1ccccc1Cl | 13
COc1ccc(CCC(=O)Nc2cc(S(=O)(=O)N3CCOCC3)ccc2OC(C)C)cc1 | -34.8
CN(C)c1ccc(/C=N/NC(=O)c2sccc2-n2cccc2)cc1 | 12.2
Cc1cc(N2CCCC(C(=O)Nc3ccc4c(c3)CCC4)C2)n2ncnc2n1 (stereo not shown) | -57.2

Compound | hERG current change (%, negative = inhibition) at 10uM [%]
O=C(/C=C/c1ccc(Br)cc1)NC(=S)N1C[C@H]2C[C@H](C1)c1cccc(=O)n1C2 | -57.9
CCOc1cc(N2CCOCC2)c(OCC)cc1NC(=O)CN1CCN(Cc2ccc3c(c2)OCO3)CC1.Cl | -55.8
Cc1ccc(S(=O)(=O)N(C)c2nc3ccccc3[nH]c2=S)cc1 | 4.41
O=C(c1ccccc1[N+](=O)[O-])N1CCCN(C(=O)c2ccccc2[N+](=O)[O-])CC1 | -14.8
COC(=O)C1=C(C)N(C)C(=O)NC1c1ccccc1 (stereo not shown) | -5.95
OC(COCc1cccs1)CN1CCN(c2ccccn2)CC1 (stereo not shown) | -52.5
c1ccc2c(c1)Cc1ccccc1O2 | 14.7
O=C(COc1ccc(Cl)cc1)Nc1c(-c2cccs2)nc2ccccn12 | -14.4
C=CCN(CC=C)C(=S)NCCc1ccc(OC)c(OC)c1 | -3.41
O=C(CN1C(=O)NC(CCc2ccccc2)C1=O)NC1CC1 (stereo not shown) | 18.8
CCOc1ccc(-n2c(SCc3cc(=O)oc4cc(C)c(C(C)C)cc34)nnc2-c2cccnc2)cc1 | -37.2
CCN(CC)CC(O)Cn1c(C)c(-c2ccccc2)c2cc([N+](=O)[O-])ccc21.Cl (stereo not shown) | -65.3
COc1cc2c(cc1NC(=O)CCC(=O)O)oc1ccccc12 | 18.5
Cl.OCCNc1nc(Nc2cccc(O)c2)nc2ccccc12 | -23.8
COc1ccc(C(=O)NCC(=O)N2CCc3ccccc3C2)cc1 | -2.27
CC(C)c1ccc(S(=O)(=O)N(C)C2(C)CCS(=O)(=O)C2)cc1 (stereo not shown) | -46.9
CC(O)C[NH+]=c1cc(-c2ccccc2)oc2ccc(Cl)cc12.F[B-](F)(F)F (stereo not shown) | -69.4
c1ccc(COCCC2CO2)cc1 (stereo not shown) | 5.49
CCOC(=O)CC(NC(=O)Cc1ccccc1)c1ccccc1Cl (stereo not shown) | 1.83
Cc1ccc2c(c1)S/C(=C\c1cccc[n+]1C)N2CCO.[I-] | -0.805
O=C(Nc1ccc(F)cc1)c1ccc(S(=O)(=O)N2CCOCC2)o1 | -13.1
NC(=O)CSc1nnc(-c2cccs2)n1-c1ccccc1 | 10.2
